Results on 26 molecules are retold here after PubChem BioAssay (Tox21).

Assay [1] can be described thus: qHTS assay to identify small molecule antagonists of the sonic hedgehog signaling (Shh) pathway (AID 1259369). Note: nearly all actives have a fitted effect of over 45% in size. The procedure, abridged:
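Gli1 transcriptional reporter (firefly Luc) in NIH/3T3 background, conditioned-medium activated. 24hr exposure, luminescence endpoint.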

Assay [2] is described as follows: qHTS assay to identify small molecule agonists of the androgen receptor (AR) signaling pathway in the presence of an antagonist - cell viability counter screen (AID 1259379; active = well fitted curve in the direction sought with a large enough effect in the repeat runs; an effect the other way counts as inactive or inconclusive; note: nearly all actives have a fitted effect of over 25% in size; note: potency is the fitted concentration of half-maximal effect). The procedure, abridged: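 Counter screen for cell viability run in parallel with the AR agonist-mode luciferase assay. MDA-kb2 cells were co-treated with nilutamide (3.0uM final) and compounds, then incubated 16 hr at 37C, and CellTiter-Fluor fluorescence was measured.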

Assay [3] is described as follows: qHTS assay to identify small molecule agonists of the estrogen receptor beta (ER-beta) signaling pathway - cell viability counter screen (AID 1259380; active = well fitted curve in the direction sought with a large enough effect in the repeat runs; an effect the other way counts as inactive or inconclusive; note: nearly all actives have a fitted effect of over 30% in size). The method in brief: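 In this qHTS counter screen, HEK293T cells carrying an ER-beta/UAS beta-lactamase reporter, grown in 2% charcoal-stripped FBS, received compound for 16 hr; ATP-based CellTiter-Glo luminescence was then read after 30 min at room temperature.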

A short description of assay [4]: qHTS assay to identify small molecule antagonists of the estrogen receptor beta (ER-beta) signaling pathway - cell viability counter screen (AID 1259382; active = well fitted curve in the direction sought with a large enough effect in the repeat runs; an effect the other way counts as inactive or inconclusive; note: series mostly up to about 92 µM; nearly all actives have a fitted effect of over 55% in size). The method in brief:
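HEK293T ER-beta-UAS-bla, 2% charcoal-stripped FBS; compounds + 1nM E2 16 hr 37C; CellTiter-Glo luminescence, 30 min RT.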

Assay [5] can be described thus: qHTS assay to identify small molecule agonists or antagonists of the thyroid stimulating hormone receptor (TSHR) signaling pathway - wild type cell line counter screen (AID 1259384). The method in brief: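 Wild-type HEK293 cells were plated 18 h at 37 C/5% CO2, pin-dosed with compound plus Ro20-1724 medium, held 30 min at room temperature, then given cAMP-d2 and anti-cAMP-cryptate; fluorescence was read after 1 h. Fifteen concentrations, triplicate.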

Assay [6] concerns the target Thyrotropin receptor (Homo sapiens) (UniProt P16473). Kind of assay: qHTS assay to identify small molecule antagonists of the thyroid stimulating hormone receptor (TSHR) signaling pathway (AID 1259385). Note: nearly all actives have a fitted effect of over 20% in size. The procedure, abridged: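 TSHR-HEK293 cells were plated and held 18 h at 37C/5% CO2, then given compound plus Ro20-1724 and stimulated with TSH at 1.5 ng/mL final. After 30 min at room temperature, cAMP was detected with cAMP-d2/anti-cAMP-cryptate (1 h) by fluorescence.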

In assay [7] the target is Estrogen receptor (Homo sapiens) (UniProt P03372). Description: qHTS assay to identify small molecule agonists of the estrogen receptor alpha (ER-alpha) signaling pathway in the presence of an antagonist (AID 1259383). Note: top concentration of the series differs between compounds; nearly all actives have a fitted effect of over 15% in size. The procedure, abridged:
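ER-alpha agonism measured under antagonist challenge: 10.0nM ICI-182,780 (final) plus compound, 15 concentrations, 22hr, VM7Luc4E2 ERE-luciferase cells. Read by luminescence.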

Assay [8] concerns the target Estrogen receptor beta (Homo sapiens) (UniProt Q92731). Description: qHTS assay to identify small molecule agonists of the estrogen receptor beta (ER-beta) signaling pathway (AID 1259377; active = well fitted activation curve with a large enough effect in the signal ratio in the repeat runs, not every such curve was filed as active; the % refers to the signal ratio). The method in brief: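 Measured by fluorescence intensity from a B/G FRET beta-lactamase substrate (2 h, room temperature) in ER-beta-UAS-bla HEK293T cells treated with DMSO-dissolved compounds for 16 hr at 37C and 5% CO2.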

The target is the same in assay [9]. Kind of assay: qHTS assay to identify small molecule antagonists of the estrogen receptor beta (ER-beta) signaling pathway (AID 1259378; active = well fitted inhibition curve with a large enough effect in the signal ratio in the repeat runs, not every such curve was filed as active; the % refers to the signal ratio; note: potency is the fitted concentration of half-maximal effect). The method in brief: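 ER-beta-UAS-bla HEK293T (GripTite) cells in 2% charcoal-stripped FBS medium were preincubated 6 hr at 37C, dosed with compound, then stimulated with 1 nM E2 (final) for 16 hr; beta-lactamase reporter read by B/G FRET fluorescence after 2 hr substrate loading.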

Assay [10] has as its target Androgen receptor (Homo sapiens) (UniProt P10275). Kind of assay: qHTS assay to identify small molecule agonists of the androgen receptor (AR) signaling pathway in the presence of an antagonist (AID 1259381). Note: nearly all actives have a fitted effect of over 15% in size. The method in brief:
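AR antagonist background: nilutamide 3.0uM final. Cell line: MDA-kb2, MMTV-driven luciferase, responsive to both AR and GR. Exposure 16hr, 37C, no CO2; ONE-Glo luminescence.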

Records with an inconclusive call do not appear. Calls of active or inactive are those of the source. Unless noted, calls come from the whole dose curve.

Sequence of Estrogen receptor (Homo sapiens) (P03372 whole entry, looked up): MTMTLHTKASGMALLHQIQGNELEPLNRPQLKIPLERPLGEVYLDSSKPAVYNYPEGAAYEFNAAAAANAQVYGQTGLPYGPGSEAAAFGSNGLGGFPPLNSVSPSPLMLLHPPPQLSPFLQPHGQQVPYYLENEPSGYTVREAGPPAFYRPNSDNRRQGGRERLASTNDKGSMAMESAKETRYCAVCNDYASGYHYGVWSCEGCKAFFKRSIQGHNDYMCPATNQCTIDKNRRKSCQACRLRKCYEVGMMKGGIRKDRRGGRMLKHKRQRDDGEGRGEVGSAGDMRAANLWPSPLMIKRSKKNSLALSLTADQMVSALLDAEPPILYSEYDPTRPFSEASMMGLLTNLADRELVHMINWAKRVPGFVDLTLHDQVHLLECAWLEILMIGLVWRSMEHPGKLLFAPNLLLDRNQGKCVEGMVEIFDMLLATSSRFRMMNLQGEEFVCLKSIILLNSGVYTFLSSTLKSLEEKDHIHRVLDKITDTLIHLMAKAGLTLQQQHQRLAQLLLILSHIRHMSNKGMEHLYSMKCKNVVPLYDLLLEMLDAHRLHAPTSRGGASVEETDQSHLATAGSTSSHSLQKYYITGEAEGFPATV
Sequence of Androgen receptor (Homo sapiens) (P10275 whole entry, looked up): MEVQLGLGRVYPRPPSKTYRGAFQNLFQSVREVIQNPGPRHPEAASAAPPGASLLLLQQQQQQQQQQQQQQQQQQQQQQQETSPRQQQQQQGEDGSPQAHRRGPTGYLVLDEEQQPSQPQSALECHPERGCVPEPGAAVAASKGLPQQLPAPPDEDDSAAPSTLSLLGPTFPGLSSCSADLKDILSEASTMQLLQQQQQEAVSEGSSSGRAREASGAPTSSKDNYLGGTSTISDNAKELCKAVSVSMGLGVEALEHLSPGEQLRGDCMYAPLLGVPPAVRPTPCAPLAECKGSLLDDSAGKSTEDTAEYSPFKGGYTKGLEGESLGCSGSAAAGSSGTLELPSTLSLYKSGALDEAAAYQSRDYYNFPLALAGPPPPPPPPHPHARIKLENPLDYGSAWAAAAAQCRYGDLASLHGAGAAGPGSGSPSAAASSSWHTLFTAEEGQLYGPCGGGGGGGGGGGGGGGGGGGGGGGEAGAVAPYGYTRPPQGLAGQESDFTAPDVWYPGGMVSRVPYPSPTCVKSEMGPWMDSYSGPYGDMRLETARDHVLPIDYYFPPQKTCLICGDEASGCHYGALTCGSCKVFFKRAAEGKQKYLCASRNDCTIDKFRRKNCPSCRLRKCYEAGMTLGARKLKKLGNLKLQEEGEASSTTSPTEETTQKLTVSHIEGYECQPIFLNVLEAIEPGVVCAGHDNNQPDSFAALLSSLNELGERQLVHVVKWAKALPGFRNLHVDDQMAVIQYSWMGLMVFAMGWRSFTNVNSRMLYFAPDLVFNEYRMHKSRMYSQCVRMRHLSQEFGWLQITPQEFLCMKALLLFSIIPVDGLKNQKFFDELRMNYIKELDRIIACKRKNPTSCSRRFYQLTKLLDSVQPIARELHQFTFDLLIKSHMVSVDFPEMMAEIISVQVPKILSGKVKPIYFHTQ
Sequence of Thyrotropin receptor (Homo sapiens) (P16473 whole entry, looked up): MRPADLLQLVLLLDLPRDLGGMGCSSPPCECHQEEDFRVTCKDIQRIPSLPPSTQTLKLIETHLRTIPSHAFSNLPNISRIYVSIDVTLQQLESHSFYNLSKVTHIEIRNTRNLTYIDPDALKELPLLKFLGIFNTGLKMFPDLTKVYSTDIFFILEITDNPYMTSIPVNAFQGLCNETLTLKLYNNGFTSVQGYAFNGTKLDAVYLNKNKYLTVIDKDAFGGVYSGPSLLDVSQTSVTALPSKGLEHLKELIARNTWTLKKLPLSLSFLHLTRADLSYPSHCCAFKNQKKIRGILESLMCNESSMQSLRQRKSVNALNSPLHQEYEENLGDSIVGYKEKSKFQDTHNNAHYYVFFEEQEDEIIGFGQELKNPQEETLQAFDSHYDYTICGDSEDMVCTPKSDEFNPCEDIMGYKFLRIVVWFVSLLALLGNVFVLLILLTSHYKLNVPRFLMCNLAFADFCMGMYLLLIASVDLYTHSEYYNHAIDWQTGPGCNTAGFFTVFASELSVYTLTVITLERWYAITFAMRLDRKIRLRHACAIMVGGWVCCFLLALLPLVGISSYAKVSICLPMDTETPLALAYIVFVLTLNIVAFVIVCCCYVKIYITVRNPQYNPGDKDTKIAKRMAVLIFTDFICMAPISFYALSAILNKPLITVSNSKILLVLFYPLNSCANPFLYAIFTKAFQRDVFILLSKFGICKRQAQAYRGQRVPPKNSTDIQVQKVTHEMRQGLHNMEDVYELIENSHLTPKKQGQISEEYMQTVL
Sequence of Estrogen receptor beta (Homo sapiens) (Q92731 whole entry, looked up): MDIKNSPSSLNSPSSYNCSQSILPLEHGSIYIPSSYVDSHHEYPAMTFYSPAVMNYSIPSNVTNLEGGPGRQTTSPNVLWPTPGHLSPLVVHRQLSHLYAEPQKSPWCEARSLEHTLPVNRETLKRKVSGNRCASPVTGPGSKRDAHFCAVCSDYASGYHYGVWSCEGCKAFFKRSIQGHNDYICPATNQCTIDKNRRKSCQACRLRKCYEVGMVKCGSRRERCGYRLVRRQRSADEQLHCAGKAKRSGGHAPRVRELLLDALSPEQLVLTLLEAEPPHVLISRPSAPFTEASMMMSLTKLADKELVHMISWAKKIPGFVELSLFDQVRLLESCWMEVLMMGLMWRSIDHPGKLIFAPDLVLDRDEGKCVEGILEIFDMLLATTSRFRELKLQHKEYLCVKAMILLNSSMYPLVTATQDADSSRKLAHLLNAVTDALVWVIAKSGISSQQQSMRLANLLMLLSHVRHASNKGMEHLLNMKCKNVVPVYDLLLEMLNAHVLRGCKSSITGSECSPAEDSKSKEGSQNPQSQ

As to `O=[N+]([O-])c1cccc(O)c1`, the Potency entry in assay [1], in assay [2], in assay [3], in assay [4], in assay [5] and in [6] was “inactive” each time.
As for `COc1ccc(C(=O)N2CCCC2=O)cc1`, the Potency entry in [1], in [2], in assay [3], in [4], in assay [5] and in assay [6] was “inactive” each time.
Consider `C=C(C)[C@@H]1CC=C(C=O)CC1`, for which the Potency entry in assay [1], in assay [2], in [3], in assay [4], in [7] and in assay [5] was “inactive” throughout. In addition, in assay [6], the Potency result was “inactive”.
For the molecule `CCCSC(=O)N(CCC)CCC`, the Potency entry in assay [1], in assay [2], in assay [3], in assay [4] and in [5] was “inactive” each time.
As to `CCSC(=O)N(CC)C1CCCCC1`, the Potency result in assay [1], in assay [2], in [3], in assay [4], in assay [7] and in assay [5] was “inactive” in each case. Also, in assay [6], the Potency result is “inactive”.
For `O=S(=O)(O)C(F)(F)C(F)(F)C(F)(F)C(F)(F)C(F)(F)C(F)(F)F`, the Potency entry in assay [1], in assay [2], in assay [3], in assay [4], in assay [7] and in [6] was “inactive” throughout.
For the molecule `CNC(=O)N(C)c1nc2ccccc2s1`, the Potency entry in [1], in assay [2], in [4], in assay [5] and in assay [6] was “inactive” throughout.
Turning to `O=[N+]([O-])c1ccc(CBr)cc1`, the Potency entry in assay [1], in assay [2], in [3], in [4], in [7] and in assay [5] was “inactive” throughout. The Potency entry in [6] is “inactive”.
Consider `Cc1nnc2n1-c1sc(CCC(=O)N3CCOCC3)cc1C(c1ccccc1Cl)=NC2`, for which the Potency result in [1], in [2], in [3], in assay [4], in assay [7] and in assay [6] was “inactive” throughout.
Consider `O=[N+]([O-])c1cccc2cccnc12`, for which the Potency entry in assay [1], in assay [2], in assay [3], in assay [4], in assay [7] and in [5] was “inactive” in each case. The Potency entry in assay [6] is “inactive”.
Take `COc1cc(OC)nc(Sc2cccc(Cl)c2C(=O)O)n1`: the Potency result in assay [1], in assay [2], in [3], in assay [4] and in assay [6] was “inactive” in each case.
Take `CCS(=O)(=O)CCSP(=O)(OC)OC`: the Potency result in assay [1], in [2], in [3], in [4] and in assay [6] was “inactive” each time.
Turning to `CC(=O)CCc1ccc2c(c1)OCO2`, the Potency entry in assay [1], in [2], in assay [3], in assay [4], in assay [7] and in [5] was “inactive” each time. Also, the Potency result in [6] is “inactive”.
As for `CCOP(=S)(Oc1cnc(C(C)(C)C)nc1)OC(C)C` (stereo not drawn), the Potency result in assay [1], in [2], in [4] and in [5] was “inactive” each time.
`COc1cc(OC)nc(Oc2cccc(Oc3nc(OC)cc(OC)n3)c2C(=O)O)n1`: the result in assay [8] was inactive. Further, the Potency result in [9], in [2], in assay [3], in assay [10] and in assay [4] was “inactive” throughout.
`O=C1OC(CCN2CCCCC2)OC1(c1ccccc1)c1ccccc1` (stereo not drawn): the result in assay [8] was inactive. Further, the Potency entry in assay [9], in [2], in [3], in [10], in assay [4] and in [7] was “inactive” throughout. In addition, the Potency result in assay [5] is “inactive”.
Regarding `O=C(Nc1ccccc1)N(Cc1ccc(Cl)cc1)C1CCCC1`, the molecule was classed as inactive in [8]. Also, the Potency in [9] was 24.3 µM (active); in assay [2], 68.6 µM (active). Further, the Potency result in assay [4], in [5] and in assay [6] was “inactive” in each case.
For the molecule `N#CCBr`, the outcome in assay [8] was inactive. Further, the Potency entry in assay [9], in [2], in [3], in [4], in [7] and in assay [5] was “inactive” in each case. Also, the Potency result in assay [6] was “inactive”.
Take `COC(=O)COc1ccc(Cl)cc1Cl`: the Potency result in [2], in assay [3], in [4], in [5] and in assay [6] was “inactive” in each case.
In the case of `[As]#[In]`, the molecule was classed as inactive in [8]. The Potency result in assay [9], in assay [2], in [3], in assay [4], in assay [5] and in assay [6] was “inactive” in each case.
With `O=C(Nc1ccccc1)c1ccccc1I`, in [8], the result was inactive. For the same molecule, the Potency entry in [2], in assay [10], in assay [4], in assay [7], in assay [5] and in assay [6] was “inactive” in each case.
Turning to `CSc1nc(N=[N+]=[N-])nc(NC(C)C)n1`, the Potency entry in assay [2], in assay [3], in assay [4], in assay [7] and in assay [6] was “inactive” each time.
On to `CC(C(=O)c1ccccc1)N(C)C` (stereo not drawn), for which the Potency result in [9], in [2], in [10], in assay [4], in assay [7] and in [5] was “inactive” in each case. In addition, in assay [6], the Potency entry was “inactive”.
For the molecule `CCCCOC(=O)[C@@H](C)Oc1ccc(Oc2ccc(C#N)cc2F)cc1`, in [8], the molecule was called inactive. The Potency result in [9], in [2], in assay [3], in [4], in assay [7] and in assay [5] was “inactive” throughout.
Turning to `C#CCN1C(=O)COc2cc(F)c(N3C(=O)C4=C(CCCC4)C3=O)cc21`, the molecule was classed as inactive in assay [8]. Further, the Potency result in [2], in assay [3], in assay [10], in assay [4], in [7] and in assay [6] was “inactive” throughout.
In the case of `O=C(O)c1ccc2[nH]cc(CCCCN3CC=C(c4ccccc4)CC3)c2c1`, the Potency result in assay [2], in [3], in [10], in assay [4], in [7] and in [5] was “inactive” throughout. For the same molecule, the Potency result in assay [6] was “inactive”.
